Whole data set: some 18,000 sequences, median “TetR repression strength (sort-seq, GFP reporter)” near 0.23, cut for the highest 2% near 0.68. For the sample, the highest values were picked, then their nearest neighbours and some sequences at random.

Sequence of TetR (class B, Tn10) (P04483 whole entry): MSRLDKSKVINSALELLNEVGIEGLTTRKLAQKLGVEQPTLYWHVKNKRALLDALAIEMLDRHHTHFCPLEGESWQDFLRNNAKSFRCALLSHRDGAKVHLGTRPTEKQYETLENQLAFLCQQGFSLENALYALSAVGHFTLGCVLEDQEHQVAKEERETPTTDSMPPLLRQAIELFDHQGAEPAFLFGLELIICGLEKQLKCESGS

The assay has as its target TetR (class B, Tn10) (UniProt P04483). Nature of the assay: TetR repression strength (sort-seq, GFP reporter) (relative to tetO2 = 1); higher = stronger repression. Conditions: E. coli. In short, it runs like this:
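E. coli SIG10-MAX carried a low-copy plasmid library with eight randomized operator positions between a constitutive promoter and sfGFP, with TetR constitutively expressed. Cells grew 5 h at 37 °C in LB with 50 µg/mL chloramphenicol, then 10^6 cells were FACS-sorted into 13 fluorescence bins, each Illumina-sequenced. Repression strength is the top bin index plus one minus the read-weighted mean bin, divided by the wild-type operator value. Three independent transformations; variants with ≥30 reads in all replicates and CV ≤0.5 were averaged.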
For the sequence TCCCGCTTAGTTACGGAGA, the TetR repression strength is 1.2. Sequence TCCCAATCAGTTAGGGAGA gave a TetR repression strength of 0.146. The result for TCCCGGGAAGTTGTGGAGA reads 1.1; that for TCCCTGTTAGTTAGAGAGA, 0.452; that for TCCCAGAGAGTGGAAGAGA, 0.148. Next, TCCCTGATAGTGATCGAGA: 0.362; TCCCTATGAGTGTGAGAGA: 0.252; TCCCTGTCAGTCGGGGAGA: 0.154. Next, TCCCGTAGAGTGTACGAGA: 0.175; TCCCCTGCAGTTGGAGAGA: 0.159; TCCCATGCAGTTGGGGAGA: 0.216. Take TCCCAAGGAGTGGGCGAGA: the TetR repression strength came out at 0.231.

In turn, TCCCGTCAAGTAGCCGAGA displayed a TetR repression strength of 1.02. Sequence TCCCTATAAGTCATTGAGA had a TetR repression strength of 0.498.

Sequence TCCCTATAAGTGAGTGAGA showed a TetR repression strength of 0.693. As for TCCCTATCAGTAACAGAGA, the TetR repression strength stood at 0.539. The result for TCCCTACGAGTACTCGAGA reads 0.207; that for TCCCTGGCAGTGATGGAGA, 0.189. Next, TCCCGCGGAGTTAGGGAGA: 0.207; TCCCAGGCAGTCCGTGAGA: 0.2. Next, TCCCTCAGAGTGTTAGAGA: 0.248; TCCCTCTCAGTTACTGAGA: 0.703.

For TCCCTATTAGTGAGTGAGA, the TetR repression strength is 0.762.

In turn, TCCCCATTAGTCGCGGAGA had a TetR repression strength of 0.241. The result for TCCCTATGAGTACCAGAGA reads 0.857; that for TCCCGGGCAGTGAAGGAGA, 0.251; that for TCCCAACGAGTTGTGGAGA, 0.189. Next, TCCCATGAAGTGTGTGAGA: 0.127. The result for TCCCATCTAGTGTGTGAGA reads 0.253; that for TCCCTTTTAGTGCCTGAGA, 0.325; that for TCCCCGGAAGTTGCGGAGA, 0.0399.

For TCCCGGTCAGTGAGAGAGA, the TetR repression strength turned out to be 0.591. Regarding TCCCTTCTAGTTGTTGAGA, the TetR repression strength is 0.216. The result for TCCCCATCAGTAACGGAGA reads 0.304. Take TCCCTCTAAGTAATAGAGA: the TetR repression strength is 0.472.

On to TCCCAGGCAGTGCTTGAGA, for which the TetR repression strength came out at 0.113. Next, TCCCTAACAGTGAAAGAGA: 0.575. The sequence TCCCTAGCAGTGGTGGAGA yielded a TetR repression strength of 0.27. The result for TCCCAATCAGTGAAAGAGA reads 0.686; that for TCCCGCTCAGTTATAGAGA, 0.764.

For the sequence TCCCGTCTAGTGTTTGAGA, the TetR repression strength worked out at 0.371. The result for TCCCTATCAGTGAGAGAGA reads 0.948; that for TCCCGAACAGTAACGGAGA, 0.571. The result for TCCCTCTTAGTAAAAGAGA reads 0.342; that for TCCCATTTAGTCGCGGAGA, 0.755. The result for TCCCGCAAAGTGAATGAGA reads 0.207.

The sequence TCCCTAACAGTTACTGAGA registered a TetR repression strength of 0.297. TCCCTCCCAGTGTCGGAGA: the TetR repression strength was 0.295. The result for TCCCTAACAGTCCACGAGA reads 0.205; that for TCCCTCTCAGTCAGAGAGA, 0.423; that for TCCCTAGAAGTTTAAGAGA, 0.0122. Next, TCCCTGTGAGTTCGGGAGA: 0.369; TCCCTTTTAGTGAGAGAGA: 0.425; TCCCTCGCAGTGAGCGAGA: 0.22. Sequence TCCCGTGGAGTGCACGAGA came in with a TetR repression strength of 0.315. Next, TCCCTACAAGTGCCGGAGA: 0.202. Next, TCCCTATCAGTTGTGGAGA: 0.726; TCCCTCGAAGTTACCGAGA: 0.221.

Sequence TCCCTTTTAGTTATAGAGA returned a TetR repression strength of 0.231.

With TCCCTCCCAGTGATAGAGA, the TetR repression strength worked out at 0.561. The result for TCCCTAGTAGTTGTGGAGA reads 0.283.

The sequence TCCCCAGTAGTCTGAGAGA registered a TetR repression strength of 0.0196. Next, TCCCTGGTAGTGACAGAGA: 1.03.

In turn, TCCCGTGAAGTGAGCGAGA gave a TetR repression strength of 0.888. The result for TCCCCTTGAGTCTGAGAGA reads 0.333.

Take TCCCGCGTAGTAGGGGAGA: the TetR repression strength stood at 0.425. Take TCCCTAGTAGTACTGGAGA: the TetR repression strength amounted to 0.176. The result for TCCCGTAGAGTCGATGAGA reads 0.715; that for TCCCTTAAAGTATGCGAGA, 0.238. Next, TCCCTGCCAGTCTGCGAGA: 0.24; TCCCTGCGAGTAGTCGAGA: 0.542. On to TCCCTGATAGTTTGAGAGA, for which the TetR repression strength came to 0.382. The sequence TCCCTGCCAGTCTAGGAGA registered a TetR repression strength of 0.415. Next, TCCCCTCGAGTGATTGAGA: 0.244; TCCCATGGAGTGTAAGAGA: 0.236. Consider TCCCTATCAGTGTAGGAGA, for which the TetR repression strength turned out to be 0.484. Next, TCCCGTCTAGTTAGAGAGA: 0.224; TCCCACGAAGTAATAGAGA: 0.379; TCCCGTCTAGTGCGTGAGA: 0.0665. Regarding TCCCCTTGAGTTACCGAGA, the TetR repression strength came out at 0.307. The result for TCCCTTGGAGTTAGGGAGA reads 0.2. Next, TCCCTATCAGTCCTCGAGA: 0.747; TCCCTAAGAGTGGGCGAGA: 0.157; TCCCAACGAGTAATGGAGA: 0.395. The result for TCCCTGGTAGTTAGTGAGA reads 0.141.

For TCCCTTGCAGTGTACGAGA, the TetR repression strength is 0.204. As to TCCCGAACAGTGGGGGAGA, the TetR repression strength was found to be 0.367. The result for TCCCGTGCAGTAAACGAGA reads 0.326; that for TCCCATTCAGTCCGCGAGA, 0.259; that for TCCCGAAGAGTAAGTGAGA, 0.207. Next, TCCCAATCAGTGTCAGAGA: 0.335; TCCCGCCTAGTAGGCGAGA: 0.391.

TCCCATCTAGTGCGTGAGA returned a TetR repression strength of 0.708.

Sequence TCCCCAACAGTTAGGGAGA returned a TetR repression strength of 0.218. Next, TCCCTATAAGTCCTCGAGA: 0.529. The result for TCCCTGCTAGTGGTGGAGA reads 0.404; that for TCCCTGTCAGTGGCAGAGA, 0.545. The sequence TCCCTGATAGTTCGAGAGA gave a TetR repression strength of 0.244. Next, TCCCTCTCAGTAATAGAGA: 0.686.

The sequence TCCCGCTTAGTGAGGGAGA yielded a TetR repression strength of 0.419. Next, TCCCTATCAGTGAGTGAGA: 0.79; TCCCCCCTAGTTGTGGAGA: 0.213.

In the case of TCCCTGTAAGTGACGGAGA, the TetR repression strength is 0.796.

Source of the values: a collection of fitness landscapes (doi:10.1038/s41467-024-54723-y).
